Test results published in ChEMBL document CHEMBL3988442, “University of Dundee, Small-Polar-MMV Screening Library” (2021).
In all, about 48,000 compounds went through this assay and about 13,000 (27%) showed an effect of 50% or more. The list shows a part of the results.

Tested on: Wolbachia pipientis
Assay: Anti-Wolbachia Cell-Based Screen
Assay type: functional
Parameters: scale not given: in the data most compounds retested in dose-response had high values
Settings: 5 µM

Compound | Percent Effect [%]
Cc1ccc(CNCCS(=O)(=O)N2CCOCC2)cc1C | -37.41
CC(=O)NCC(=O)N1CCc2nc(C)nc(C)c2CC1 | -10.4
CC(C)C(C)(C#N)NC(=O)Cn1cc(C(N)=O)c(-c2ccccc2)n1 (stereo not given) | 12.8
Cl.Cl.O=C(NCc1cncc2c1CCN(CC1CCOC1)C2)c1ccno1 (stereo not given) | 2.196
Cc1n[nH]cc1CNC1CCN(c2ccc(F)cc2)CC1.Cl | -3.892
CCn1nc2c(cc1=O)CN(CC(=O)Nc1nnc(C)s1)CC2 | 120.7
Cc1noc(C)c1CCC(=O)N1CCCC(n2ccnc2C)C1 (stereo not given) | -0.2444
CCC(=O)Nc1ccc(C(C)Nc2nc3c(cnn3C)c(=O)[nH]2)cc1 (stereo not given) | -8.968
CCN(CC)CCCNCC1CCOC(C)(C)C1 (stereo not given) | 90.59
CCc1nnc2ccc(NCC3(N4CCCCC4)CCOCC3)nn12 | -22.71
Cn1cnnc1C1CCCN(C(=O)c2cc(Cl)c(Cl)n2C)C1 (stereo not given) | 115.1
CC(C)(C)CNS(=O)(=O)C1CS(=O)(=O)c2ccccc21 (stereo not given) | -2.538
CN(CCc1ccncc1)C(=O)C1CSCN1C(=O)CC(C)(C)C (stereo not given) | 109.1
CCNC(=O)[C@@H]1C[C@H](N)CN1C(=O)CCc1ccccc1Cl | -6.305
CCCC(=O)NC(C)(C)Cc1ccccc1OC | 8.655
Cn1nc(Cn2cccn2)c2c1CN(Cc1ccoc1)C2.O=C(O)C(F)(F)F | -5.298
O=C(c1ccccc1Cl)N1CC[C@H](O)[C@@H](N2CCOCC2)CC1 | 95.8
COc1ccc(-c2ccc(C(=O)NCCCC(N)=O)c(F)c2)c(F)c1 | -2.164
COc1c(CNCC(O)c2ccccc2F)c(C(C)C)nn1C (stereo not given) | 91.26
CN(C)c1nc2c(c(N3CCC(O)CC3)n1)CN(CC1CCNC1)CC2 (stereo not given) | -8.406
COC(=O)NCC(=O)N1CCC(Oc2cccc(C)c2)CC1 | -5.707
CC(NCc1ccc(C(C)(C)C)cc1)c1ccc(S(C)(=O)=O)cc1 (stereo not given) | 2.046
O=C(C1CC1)N1CCCCCC1C1CCN(c2ncccn2)CC1 (stereo not given) | -21.65
CCCC1C=CCN1C(=O)c1cc(COc2ccc3c(c2)OCO3)[nH]n1 (stereo not given) | 106.8

Compound | Percent Effect [%]
O=C(C1CCOC1)N1C[C@H]2CN(Cc3cccnc3)C(=O)[C@H]2C1.O=C(O)C(F)(F)F (stereo not given in full) | 101.2
c1ccc(N2CCN(Cc3cnc(C4CCCCO4)nc3)CC2)cc1 (stereo not given) | 50.77
Cc1nc(CN2C[C@@H]3CN(c4ncc(F)cn4)C[C@@H]3C2=O)cs1.O=C(O)C(F)(F)F | -12.56
Cc1nn(CC(=O)N2CCN(c3cnccn3)CC2)c(C)c1Cl | 4.895
CC(Nc1ncnc2sccc12)c1cnn(C)c1 (stereo not given) | -17.23
CC(=O)N1CCC(c2nc3ccc(NC4CCC4)cn3n2)CC1.O=C(O)C(F)(F)F | 124.1
CC(C)N(C)Cc1cncc2c1CCN(C(=O)c1ccc[nH]1)C2.Cl.Cl | -17.08
O=C(CCc1cc(Cl)no1)N1CCN(CCn2cncn2)CC1 | -9.479
c1cnnc(N2CCCC2CNCc2nnc(C3CC3)o2)c1 (stereo not given) | -1.218
Cn1ccnc1-c1ccc(NCC2COc3ccccc3O2)nn1 (stereo not given) | -1.636
O=C(NCC(c1cccs1)N1CCOCC1)c1ccc(F)cc1Cl (stereo not given) | -4.405
O=C(Cn1ccc(=O)[nH]c1=O)Nc1ccccc1F | -14.53
NC(=O)CC1CCN(C(=O)NCc2ccc(-c3ccn[nH]3)cc2)CC1 | 131.5
Cn1nc(Cn2ccnc2)c2c1CN(C(=O)c1ccc[nH]1)C2 | -17.57
NCC1Cc2cc(-c3nccc(N4CCC(O)CC4)n3)cc(F)c2O1 (stereo not given) | -9.833
Cc1noc2ncc(C(=O)N(CC3CCOC3)C3CC3)cc12 (stereo not given) | -8.329
Cc1ccc(=O)n(CC2(O)CCN(Cc3cc(C)c(O)c(C)c3)CC2)n1.O=C(O)CC(O)(CC(=O)O)C(=O)O | -13.33
Cc1cc(CC(C)Nc2nc(C3CCCC3)nc3c2cnn3C)[nH]n1 (stereo not given) | 4.574
CN1CCCC1c1ccnc(-c2ccccc2)n1 (stereo not given) | 129.7
O=C(Nc1cccnc1-n1cncn1)C1CCC1 | -13.11
COc1cc(C(=O)N2CCCC2CC(=O)c2cnn(C)c2)ccc1F (stereo not given) | -15.51
CNC(=O)CN1CCC(NC(=O)CC(C)CCc2ccccc2)CC1 (stereo not given) | 1.042
O=C(CN1CCSCC1c1ccccc1)N1CCCC1 (stereo not given) | -1.528
Cn1nccc1C(=O)N1CCCC2(CCN(c3ccsc3)C2=O)C1 (stereo not given) | 54.5

Compound | Percent Effect [%]
Fc1ccc(CN2CCC3(CCN(Cc4nccs4)CC3)C2)cc1.O=C(O)C(F)(F)F.O=C(O)C(F)(F)F | -8.456
CC(C)(C)OCCN1CCCC1c1nc(Cc2ccc(F)cc2)no1 (stereo not given) | 28.24
Cc1noc(C2CCCN(C(=O)c3cccc(Cl)c3)C2)n1 (stereo not given) | -10.95
Cc1cc(NC(=O)CN2CCc3nn(C)c(=O)cc3C2)no1 | -3.841
N#Cc1ccc(N2CCCC3(CCN(c4cncnc4)C3=O)C2)nc1.O=C(O)C(F)(F)F (stereo not given) | 104
CC(NC(=O)c1cccnc1N(C)C)c1ccccc1Cl (stereo not given) | 5.567
CC(C)NC(=O)C[C@@H]1CCNC[C@@H]1Cc1cc(-c2ccccn2)on1 | -9.264
Cc1nc(CN2CCCN(CC(=O)Nc3cccnc3)CC2)no1 | -4.253
Cc1ccccc1OCCC(=O)N(C)Cc1c(C)noc1C | -17.09
CC(C)(O)c1cn(C2CCN(C(=O)CCC(F)(F)F)CC2)nn1 | 13.09
CCOc1ccccc1-n1c(C2CC(=O)N(C)C2)n[nH]c1=O (stereo not given) | 114.8
CC(=O)NCC(=O)N1CCCC1c1ccc(CN2CCOCC2)cn1 (stereo not given) | 87.68
O=C(NCCn1cc(Cl)cn1)C1CCN(C(=O)C2CC2)CC1 | 13.04
O=C(c1cccn1Cc1cccs1)N1CCCC1Cn1cccn1 (stereo not given) | 4.58
O=C(c1ccccn1)N1CCCC(c2nccn2Cc2ccncc2)C1 (stereo not given) | -10.11
FC(F)(F)c1ccc(-c2cc(NC3CCNCC3)nc3[nH]ccc23)nc1 | -3.524
O=C1CC[C@H]2CN(Cc3cccnc3)CC[C@H]2N1CCc1c[nH]cn1 | -39.87
COc1ccccc1NC(=O)C1(c2ccccc2)CCOCC1 | 98.14
COc1cccc(CN2CCc3nc(C(N)=O)sc3CC2)c1.O=C(O)C(F)(F)F | 8.884
COc1c(Br)cccc1CCNC(=O)c1csnn1 | -2.024
c1cc(C2CCN(c3cncnc3)CC2)ccn1 | 107.5
NC(=O)c1cccc(C(=O)N2CCCC(n3ccnc3)C2)c1 (stereo not given) | 111.9
